Measured values from PubChem BioAssay (NCI).
Compounds without any hit were thinned out: in the full panel of roughly 79,000, 15% have a hit. Active and inactive are the calls of the source. Rule as the data show it: active = growth inhibition above about 70%; inactive = the rest.

How the values were obtained:
[1] = NCI Yeast Anticancer Drug Screen. Data for the wt1 strain (AID 149);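 also: 0% = growth of vehicle-treated wt1 cultures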; details: S. cerevisiae wt1 strain (SPY 50644) growth inhibition, stronger effect = higher value
In short: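 The wt1 strain was treated with compounds, and growth was compared with vehicle-treated cultures to give inhibition.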

[2] = NCI Yeast Anticancer Drug Screen. Data for the rad50EPP+ strain (AID 151);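 also: 0% = growth of vehicle-treated control cultures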; details: S. cerevisiae rad50 mutant strain, stronger effect = higher value
In short: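 One strain with a rad50 alteration (rad50EPP+) was compound-treated, its growth then compared to that of vehicle controls.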

[3] = NCI Yeast Anticancer Drug Screen. Data for the mgt1 strain (AID 153); details: S. cerevisiae mgt1 mutant growth inhibition, stronger effect = higher value
In short: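 After exposure of the mgt1 yeast mutant to compound, growth was measured and reported as inhibition compared with vehicle controls.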

[4] = NCI Yeast Anticancer Drug Screen. Data for the rad50 strain (AID 155);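 also: 0% = growth of vehicle-only cultures of the same strain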; details: S. cerevisiae rad50 strain growth inhibition, stronger effect = higher value
In short: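 Cells are treated with compound, grown, and their growth is then scored against vehicle-only cultures of the same repair-deficient yeast strain.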

[5] = NCI Yeast Anticancer Drug Screen. Data for the mec2-1 strain (AID 157); details: S. cerevisiae mec2-1 strain, stronger effect = higher value
In short: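 Test agents were screened against the mec2-1 yeast strain, with defined DNA repair or cell cycle alteration. Growth was scored as inhibition against vehicle-only controls.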

[6] = NCI Yeast Anticancer Drug Screen. Data for the rad14 strain (AID 159);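 also: 0% = growth of vehicle-treated control cultures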; details: S. cerevisiae rad14 strain growth inhibition, stronger effect = higher value
In short: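 Readout: yeast growth inhibition, referenced to vehicle-only cultures. Strain bears a defined alteration in DNA damage repair.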

[7] = NCI Yeast Anticancer Drug Screen. Data for the sgs1 mgt1 strain (AID 161);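 also: 0% = growth of cultures given vehicle only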; details: S. cerevisiae sgs1 mgt1 strain, stronger effect = higher value
In short: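 Read-out: growth inhibition vs vehicle controls. Cells: mutant yeast strain deficient in DNA damage repair.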

[8] = NCI Yeast Anticancer Drug Screen. Data for the CLN2oe strain (AID 163);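 also: 0% = growth of vehicle-only control cultures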; details: S. cerevisiae CLN2oe strain, stronger effect = higher value
In short: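 Here, growth inhibition in a cell-cycle-altered yeast strain after compound exposure was quantified against vehicle control growth.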

[9] = NCI Yeast Anticancer Drug Screen. Data for the cln2 rad14 strain (AID 165);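 also: 0% = growth equal to vehicle treated cultures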; details: S. cerevisiae cln2 rad14 strain, stronger effect = higher value
In short: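 Growth of compound-exposed yeast (cln2 rad14 genotype) measured and expressed as inhibition relative to vehicle.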

[10] = NCI Yeast Anticancer Drug Screen. Data for the bub3 strain (AID 167); details: S. cerevisiae bub3 mutant strain, stronger effect = higher value
In short: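 Part of a panel of yeast mutants defective in DNA damage repair or cell cycle regulation. Each strain is grown with compound, and inhibition is calculated relative to solvent-treated cultures.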

[11] = NCI Yeast Anticancer Drug Screen. Data for the wt2 strain (AID 169);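 also: 0% = growth of vehicle-treated yeast cultures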; details: S. cerevisiae wt2 strain growth inhibition, stronger effect = higher value
In short: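 Genetically defined yeast strains from a DNA-repair/cell-cycle panel were used. Compound-exposed yeast growth was measured, and the inhibition was calculated relative to vehicle treatment.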

[12] = NCI Yeast Anticancer Drug Screen. Data for the mlh1 strain (AID 171);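 also: 0% = growth of vehicle-treated control cultures of the same strain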; details: S. cerevisiae mlh1 strain growth inhibition, stronger effect = higher value
In short: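 Here the genetically defined yeast mutant is grown with each compound, and the extent to which its growth falls below that of vehicle-exposed cells is reported.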

[13] = NCI Yeast Anticancer Drug Screen. Data for the sgs1 strain (AID 173);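 also: 0% = growth of vehicle-only control cultures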; details: S. cerevisiae sgs1 mutant, stronger effect = higher value
In short: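 Relative growth inhibition, referenced to vehicle, was determined in a yeast strain with a defined alteration affecting DNA damage repair or cell cycle control after compound exposure.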

[14] = NCI Yeast Anticancer Drug Screen. Data for the mlh1 rad18 strain (AID 175); details: S. cerevisiae mlh1 rad18 strain growth inhibition, stronger effect = higher value
In short: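 In this whole-cell yeast screen, a strain with altered DNA damage repair is challenged with compound, and its growth is measured against matched vehicle-treated controls.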

[15] = NCI Yeast Anticancer Drug Screen. Data for the rad18 strain (AID 177); details: S. cerevisiae rad18 mutant growth inhibition, stronger effect = higher value
In short: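 Screen uses a yeast strain with a defined lesion in DNA damage repair; compound effect is read as loss of growth compared to untreated vehicle cultures.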

[16] = at 5.0 µM (retest, dose inferred, filed as 0.5)
[17] = at 50.0 µM (retest, dose inferred, filed as 5.0)

Measured: growth inhibition

CCN(CC)c1ccc(N=Nc2cc(S(=O)(=O)O)ccc2O)c(O)c1
inactive: [1]; at 1.2 µM 8% | [1]; at 3.7 µM 15% | [1]; at 11.0 µM 20% | [1]; at 33.0 µM 29% | [1]; at 100.0 µM 51% | [2]; at 1.2 µM 8% | [2]; at 3.7 µM -8% | [2]; at 11.0 µM -19% | [2]; at 33.0 µM -23% | [2]; at 100.0 µM -46% | [3]; at 1.2 µM 3% | [3]; at 3.7 µM -9% | [3]; at 11.0 µM 4% | [3]; at 33.0 µM 9% | [3]; at 100.0 µM 27% | [4]; at 1.2 µM -11% | [4]; at 3.7 µM -19% | [4]; [16] 56% | [4]; at 11.0 µM -33% | [4]; at 33.0 µM -28% | [4]; at 50.0 µM 29.2% | [4]; at 100.0 µM -13% | [5]; at 1.2 µM -28% | [5]; at 3.7 µM -7% | [5]; [16] 55% | [5]; at 11.0 µM -19% | [5]; at 33.0 µM -9% | [5]; at 50.0 µM -14.1% | [5]; at 100.0 µM 22% | [6]; at 1.2 µM -15% | [6]; at 3.7 µM -9% | [6]; at 11.0 µM 3% | [6]; at 33.0 µM 1% | [6]; at 100.0 µM 5% | [7]; [16] -13% | [7]; [17] -3% | [7]; at 50.0 µM 66.1% | [8]; at 1.2 µM 8% | [8]; at 3.7 µM 18% | [8]; at 11.0 µM 4% | [8]; at 33.0 µM 9% | [8]; at 100.0 µM 10% | [9]; [16] 32% | [9]; [17] 39% | [9]; at 50.0 µM 21.5% | [10]; at 1.2 µM 24% | [10]; at 3.7 µM 17% | [10]; [16] 24% | [10]; at 11.0 µM 7% | [10]; at 33.0 µM 11% | [10]; [17] 45% | [10]; at 50.0 µM 50.9% | [10]; at 100.0 µM 35% | [11]; at 1.2 µM -13% | [11]; at 3.7 µM -6% | [11]; at 11.0 µM -42% | [11]; at 33.0 µM -64% | [11]; at 100.0 µM -38% | [12]; at 1.2 µM -12% | [12]; at 3.7 µM -37% | [12]; at 11.0 µM -22% | [12]; at 33.0 µM -3% | [12]; at 100.0 µM -12% | [13]; at 1.2 µM -13% | [13]; at 3.7 µM -10% | [13]; at 11.0 µM -12% | [13]; at 33.0 µM -1% | [13]; at 100.0 µM -15% | [14]; [16] 42% | [14]; at 50.0 µM 19.9% | [15]; at 1.2 µM 2% | [15]; at 3.7 µM 3% | [15]; at 11.0 µM 2% | [15]; at 33.0 µM -2% | [15]; at 100.0 µM 7%
active: [4]; [17] 73% | [5]; [17] 81% | [14]; [17] 75%
